Binding signal data for three molecules are collected here from US5487994, “Insertion and deletion mutants of FokI restriction endonuclease” (The Johns Hopkins University).

To fix the notation:
B1: hemi-methylated substrate (GGATG strand) (dsDNA)
DNA 1: CTAGAGTCAGAATTCGAAGACTTGCCGGATGATCTGCAGGCCAGCTGTGGCGTCTAAATTGA
DNA 2: AGCTTCAATTTAGACGCCACAGCTGGCCTGCAGATCATCCGGCAAGTCTTCGAATTCTGACT
modifications: N6-methyladenine in GGATG strand of FokI site
B2: hemi-methylated substrate (CATCC strand) (dsDNA)
DNA 1: CTAGAGTCAGAATTCGAAGACTTGCCGGATGATCTGCAGGCCAGCTGTGGCGTCTAAATTGA
DNA 2: AGCTTCAATTTAGACGCCACAGCTGGCCTGCAGATCATCCGGCAAGTCTTCGAATTCTGACT
modifications: N6-methyladenine in CATCC strand of FokI site
B3: fully methylated substrate (dsDNA)
DNA 1: CTAGAGTCAGAATTCGAAGACTTGCCGGATGATCTGCAGGCCAGCTGTGGCGTCTAAATTGA
DNA 2: AGCTTCAATTTAGACGCCACAGCTGGCCTGCAGATCATCCGGCAAGTCTTCGAATTCTGACT
modifications: N6-methyladenine in both strands of FokI site

In this assay the target is FokI endonuclease wild-type (Flavobacterium okeanokoites, UniProt P14870 P14870:2-579). Nature of the assay: filter; with poly(dI-dC), 1 mM EDTA, 22 C. The following applies: tags: expressed in E. coli RR1 from pRRSfokIR; label: 32P. Here is the method: The filter binding assays were performed in duplicate using *Fok*I or mutant enzymes and the four different synthetic substrates, SEQ ID NO:12, SEQ ID NO:13, hemi-methylated oligonucleotide of SEQ ID NO:12 and hemi-methylated oligonucleotide of SEQ ID NO:13. Nine different concentrations for each of the enzymes were made by serial dilutions ([…], 2000, 667, 222, 74.1, 24.7, 8.23, 2.74 and 0.914 nM). The enzymes were mixed with 40 nM of each labelled substrate along with 50 μg/ml p(dI-dC) and 50 μg/ml BSA in 50 μl of buffer A[10 mM Tris. phosphate (pH 8.0), 7 mM 2-mercaptoethanol, 1 mM EDTA, 50 mM NaCl, and 10% (vol/vol) glycerol]. The samples were incubated at 22° C. for 1 hr and then loaded on to nitrocellulose filters. The filters were washed twice with 0.5 ml of buffer A, dried and counted using the scintillation counter.
FokI endonuclease wild-type, sequence (P14870 2-579, one chain of several): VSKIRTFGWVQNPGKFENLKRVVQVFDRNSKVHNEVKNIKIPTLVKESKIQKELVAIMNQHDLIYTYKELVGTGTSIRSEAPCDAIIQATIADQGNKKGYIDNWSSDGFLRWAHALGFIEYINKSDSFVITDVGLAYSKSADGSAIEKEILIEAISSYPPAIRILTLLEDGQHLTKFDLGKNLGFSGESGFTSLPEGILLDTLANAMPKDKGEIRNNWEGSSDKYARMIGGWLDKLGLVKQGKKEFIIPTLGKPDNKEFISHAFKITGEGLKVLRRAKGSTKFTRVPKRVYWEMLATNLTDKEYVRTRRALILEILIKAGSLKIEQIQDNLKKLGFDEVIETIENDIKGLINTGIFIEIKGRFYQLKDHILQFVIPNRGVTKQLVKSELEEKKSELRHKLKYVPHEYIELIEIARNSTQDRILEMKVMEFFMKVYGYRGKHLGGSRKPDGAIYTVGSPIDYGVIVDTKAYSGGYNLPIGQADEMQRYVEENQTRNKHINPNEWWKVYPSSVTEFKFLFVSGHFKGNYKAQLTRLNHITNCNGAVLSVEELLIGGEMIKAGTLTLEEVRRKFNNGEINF
Why does the four amino-acid residue insertions enable the mutant enzymes to cleave hemi-methylated DNA and not the larger inserts? The four codon insertions could increase the affinity of the mutants for the hemi-methylated DNA. The binding affinities of wild-type enzyme and both four codon insertion mutants were compared by filter binding assays using the synthetic oligonucleotide substrates (FIGS. 9A, 9B and 9C). The binding affinities were measured in the presence of non-specific DNA, poly dI-dC.
On to B1, for which the binding signal was ~100 fold less efficient than unmethylated.

For B2, the binding signal was ~100 fold less efficient than unmethylated.

Regarding B3, the binding signal was ~100 fold less efficient than unmethylated.
